Reference: PubChem BioAssay (NCATS)
Records with an inconclusive call do not appear. Where a call stands in place of a potency, no number is given. A number with no mark means an inactive call. Activity calls are given as the source filed them. Calls come from the whole dose curve; as a rule, active = well fitted inhibition curve with a large enough effect; inconclusive = small, poorly fitted or top-dose-only effect; inactive = flat fitted curve, though single readings scatter.

Tests used:
Test in all cases: qHTS profiling for inhibitors of Plasmodium falciparum proliferation (AID 504749); note: nearly all actives have a fitted effect of over 60% in size
Conditions in all cases: P. falciparum in erythrocytes, SYBR Green DNA, 72 h; series mostly up to 28.7 µM
CP215 = tested on: CP215
In short: (§1)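 Parasite proliferation within erythrocytes, 72 h exposure. Endpoint: SYBR Green I fluorescence after overnight lysis at room temperature. Controls: 0.29 uM artemisinin, DMSO.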

CP217 = tested on: CP217
In short: as §1

CP237 = tested on: CP237
In short: as §1

CP238 = tested on: CP238
In short: as §1

CP247 = tested on: CP247
In short: as §1

CP250 = tested on: CP250
In short: as §1

CP252 = tested on: CP252
In short: as §1

CP256 = tested on: CP256
In short: as §1

CP260 = tested on: CP260
In short: as §1

CP262 = tested on: CP262
In short: as §1
Potency is the fitted concentration of half-maximal effect.

Row | SMILES | Potency (CP215) | Potency (CP217) | Potency (CP237) | Potency (CP238) | Potency (CP247) | Potency (CP250) | Potency (CP252) | Potency (CP256) | Potency (CP260) | Potency (CP262)
1 | c1ccc2c(c1)sc1ccccc12 | inactive | inactive | inactive | inactive | inactive | inactive | inactive | inactive | inactive | inactive
2 | CN1C(=O)CCS(=O)(=O)C1c1ccc(Cl)cc1 (stereo not drawn) | inactive | inactive | inactive | inactive | inactive | inactive | inactive | inactive | inactive | inactive
3 | Oc1ccc(Cl)cc1 | inactive | inactive | inactive | inactive | inactive | inactive | inactive | inactive | inactive | inactive
4 | CC(C)c1cccc(C(C)C)c1O | inactive | inactive | inactive | inactive | inactive | inactive | inactive | inactive | inactive | inactive
5 | Nc1ccccc1C(=O)O | inactive | inactive | inactive | inactive | inactive | inactive | inactive | inactive | inactive | inactive
6 | COC(=O)C(c1ccccc1)C1CCCCN1 (stereo not drawn) | inactive | inactive | 12.6 µM (active) | inactive | inactive | inactive | inactive | inactive | inactive | 
7 | O=C(Nc1ccc(Br)cc1)c1cc(Br)cc(Br)c1O | inactive | inactive | inactive | inactive | inactive | inactive | inactive | inactive | inactive | 
8 | O=c1oc2ccccc2c(O)c1Cc1c(O)c2ccccc2oc1=O | inactive | inactive | inactive | inactive | inactive | inactive | inactive | inactive | inactive | inactive
9 | NC(=O)CS(=O)C(c1ccccc1)c1ccccc1 (stereo not drawn) | inactive | inactive | inactive | inactive | inactive | inactive | inactive | inactive | inactive | inactive
10 | NCCc1ccc(O)cc1 | inactive | inactive | inactive | inactive | inactive | inactive | inactive | inactive | inactive | inactive
11 | CN1CCC(O)(c2ccc(F)cc2)C(C(=O)c2ccc(F)cc2)C1 (stereo not drawn) | inactive | inactive | inactive | inactive | inactive | inactive | inactive | inactive |  | inactive
12 | CCOP(=S)(OCC)Oc1ccc2c(C)c(Cl)c(=O)oc2c1 |  |  |  |  | inactive |  |  |  |  | inactive
13 | O=C1Nc2ccc(Cl)cc2C(c2ccccc2Cl)=NC1O (stereo not drawn) |  | inactive | inactive | inactive | inactive | inactive | inactive | inactive | inactive | 
14 | CC(C)(C)NCC(O)c1cc(Cl)c(N)c(C(F)(F)F)c1 (stereo not drawn) |  | 11.2 µM (active) | 7.08 µM (active) | 8.91 µM (active) | 10 µM (active) | 10 µM (active) | 8.91 µM (active) | 11.2 µM (active) | 12.6 µM (active) | 
15 | COC1CC(=C(c2cccs2)c2cccs2)C[N+](C)(C)C1 (stereo not drawn) |  | 6.31 µM (active) | 11.2 µM (active) | 6.31 µM (active) | 5.01 µM (active) | 10 µM (active) | 4.47 µM (active) | 4.47 µM (active) | 5.62 µM (active) | 
16 | Clc1ccc(C(c2ccc(Cl)cc2)C(Cl)(Cl)Cl)cc1 |  | inactive |  | inactive | inactive | inactive | inactive | inactive | inactive | inactive
17 | CC(C)=CC1C(C(=O)OCN2C(=O)C3=C(CCCC3)C2=O)C1(C)C (stereo not drawn) | inactive | inactive | inactive | inactive | inactive | inactive | inactive | inactive | inactive | inactive
18 | Cc1ncsc1CCCl | inactive | inactive | inactive | inactive | inactive | inactive | inactive | inactive | inactive | inactive
19 | O=C1c2ccccc2C(=O)c2ccccc21 | inactive | inactive | inactive | inactive | inactive | inactive | inactive | inactive |  | inactive
20 | CCC1(CC)C(=O)C=CNC1=O | inactive | inactive | inactive | inactive |  | inactive | inactive | inactive | inactive | inactive
21 | COP(=S)(OC)SCN1C(=O)c2ccccc2C1=O | inactive | inactive | inactive | inactive |  | inactive | inactive | inactive | inactive | inactive
22 | Clc1cccc(SC2CCNCC2)n1 | inactive | inactive | inactive | inactive | inactive | inactive | inactive | inactive | inactive | inactive
